# Source: PubChem BioAssay AID1159580 (chemical genetic matrix, 2015)
# Among all 5,500 compounds or so, about 2,000 (36%) were called active. Another 18% or so got no clear call; they are omitted. The list shows a part of the results. Unmarked numbers belong to inactive results. No stated cut-off is given here; in the data, active means normalized growth mostly below about 0.91 (no sharp cut-off); inconclusive means no clear call, values can overlap the other calls; inactive means mostly above about 0.92.
# Test: chemical genetic growth profiling, strain panel (AID 1159580);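 further: tested at 20 µM; growth read once vehicle control cultures reached saturation at 30 °C; 1 = growth at the plate median or of vehicle wells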
# Conditions: S. cerevisiae deletion strains, growth OD
# [1] = locus YAL013W, strain DEP1, stronger effect = lower value
# [2] = locus YBR229C, strain ROT2, stronger effect = lower value
# [3] = locus YDL101C, strain DUN1, stronger effect = lower value
# [4] = locus YDR150W, strain NUM1, stronger effect = lower value
# [5] = locus YEL061C, strain CIN8, stronger effect = lower value
# [6] = locus YGR078C, strain PAC10, stronger effect = lower value
# [7] = locus YGR229C, strain SMI1, stronger effect = lower value
# [8] = locus YHR030C, strain SLT2, stronger effect = lower value
# [9] = locus YHR087W, strain rtc3, stronger effect = lower value
# [10] = locus YJR043C, strain POL32, stronger effect = lower value
# [11] = locus YJR075W, strain HOC1, stronger effect = lower value
# [12] = locus YLR039C, strain RIC1, stronger effect = lower value
# [13] = locus YLR058C, strain SHM2 (second series), stronger effect = lower value
# [14] = locus YLR085C, strain ARP6, stronger effect = lower value
# [15] = locus YLR262C, strain YPT6, stronger effect = lower value
# [16] = locus YML094W, strain GIM5, stronger effect = lower value
# [17] = locus YMR219W, strain ESC1, stronger effect = lower value
# [18] = locus YMR263W, strain SAP30, stronger effect = lower value
# [19] = locus YNL153C, strain GIM3, stronger effect = lower value
# [20] = locus YNL298W, strain CLA4 (second series), stronger effect = lower value
# [21] = locus YNL322C, strain KRE1, stronger effect = lower value
# [22] = locus YNR030W, strain Alg12, stronger effect = lower value
# [23] = locus YPL055C, strain LGE1, stronger effect = lower value
# [24] = locus YPL241C, strain CIN2, stronger effect = lower value
# [25] = locus YPR135W, strain CTF4, stronger effect = lower value
# [26] = locus YAR019C, strain CDC15, stronger effect = lower value
# [27] = locus YBL105C, strain PKC1, stronger effect = lower value
# [28] = locus YBR135W, strain CKS1, stronger effect = lower value
# [29] = locus YBR136W, strain MEC1, stronger effect = lower value
# [30] = locus YBR160W, strain CDC28, stronger effect = lower value
# [31] = locus YDL017W, strain CDC7, stronger effect = lower value
# [32] = locus YDL028C, strain MPS1, stronger effect = lower value
# [33] = locus YDL108W, strain KIN28, stronger effect = lower value
# [34] = locus YDL132W, strain cdc53, stronger effect = lower value
# [35] = locus YDL214C, strain PRR2, stronger effect = lower value
# [36] = locus YDR052C, strain DBF4, stronger effect = lower value
# [37] = locus YDR054C, strain cdc34, stronger effect = lower value
# [38] = locus YDR226W, strain ADK1, stronger effect = lower value
# [39] = locus YDR477W, strain SNF1, stronger effect = lower value
# [40] = locus YER123W, strain YCK3, stronger effect = lower value
# [41] = locus YER133W, strain GLC7, stronger effect = lower value
# [42] = locus YFL009W, strain cdc4, stronger effect = lower value
# [43] = locus YFL029C, strain CAK1, stronger effect = lower value
# [44] = locus YFR003C, strain YPI1, stronger effect = lower value
# [45] = locus YFR019W, strain FAB1, stronger effect = lower value
# [46] = locus YFR028C, strain CDC14, stronger effect = lower value
# [47] = locus YGR040W, strain KSS1, stronger effect = lower value
# [48] = locus YGR052W, strain FMP48, stronger effect = lower value
# [49] = locus YGR092W, strain DBF2, stronger effect = lower value
# [50] = locus YHR079C, strain IRE1, stronger effect = lower value
# [51] = locus YHR082C, strain KSP1, stronger effect = lower value
# [52] = locus YHR205W, strain SCH9, stronger effect = lower value
# [53] = locus YIL147C, strain SLN1, stronger effect = lower value
# [54] = locus YJL095W, strain BCK1, stronger effect = lower value
# [55] = locus YJL128C, strain PBS2, stronger effect = lower value
# [56] = locus YJL157C, strain FAR1, stronger effect = lower value
# [57] = locus YJR016C, strain ILV3, stronger effect = lower value
# [58] = locus YJR066W, strain TOR1 (second series), stronger effect = lower value
# [59] = locus YJR066W, strain TOR1, stronger effect = lower value
# [60] = locus YKL048C, strain ELM1, stronger effect = lower value
# [61] = locus YKL067W, strain YNK1, stronger effect = lower value
# [62] = locus YKL101W, strain HSL1, stronger effect = lower value
# [63] = locus YKL193C, strain SDS22, stronger effect = lower value
# [64] = locus YKL203C, strain TOR2, stronger effect = lower value
# [65] = locus YLR133W, strain CKI1, stronger effect = lower value
# [66] = locus YLR403W, strain SFP1, stronger effect = lower value
# [67] = locus YML070W, strain DAK1, stronger effect = lower value
# [68] = locus YMR001C, strain CDC5, stronger effect = lower value
# [69] = locus YMR205C, strain PFK2 (second series), stronger effect = lower value
# [70] = locus YMR277W, strain FCP1, stronger effect = lower value
# [71] = locus YNL006W, strain LST8, stronger effect = lower value
# [72] = locus YNL020C, strain ARK1, stronger effect = lower value
# [73] = locus YNL161W, strain CBK1, stronger effect = lower value
# [74] = locus YNL183C, strain NPR1, stronger effect = lower value
# [75] = locus YNL207W, strain RIO2, stronger effect = lower value
# [76] = locus YNL222W, strain SSU72, stronger effect = lower value
# [77] = locus YNL307C, strain MCK1 (second series), stronger effect = lower value
# [78] = locus YOL078W, strain AVO1, stronger effect = lower value
# [79] = locus YOL136C, strain PFK27, stronger effect = lower value
# [80] = locus YOR061W, strain CKA2, stronger effect = lower value
# [81] = locus YOR119C, strain RIO1, stronger effect = lower value
# [82] = locus YOR231W, strain MKK1, stronger effect = lower value
# [83] = locus YOR329C, strain SCD5, stronger effect = lower value
# [84] = locus YPL031C, strain PHO85, stronger effect = lower value
# [85] = locus YPL153C, strain RAD53, stronger effect = lower value
# [86] = locus YPL204W, strain HRR25, stronger effect = lower value
# [87] = locus YPL209C, strain IPL1, stronger effect = lower value
# [88] = locus YPL256C, strain CLN2, stronger effect = lower value
# [89] = locus YPR025C, strain CCL1, stronger effect = lower value
# [90] = locus YPR106W, strain ISR1, stronger effect = lower value
# [91] = locus YPR111W, strain DBF20, stronger effect = lower value
# [92] = strain NNK1, stronger effect = lower value
# [93] = strain TSCII, stronger effect = lower value
structure (smiles),measurement,setting,value
CC(C)c1ccccc1NC(=S)N1CCN(c2ncc(C(F)(F)F)cc2Cl)CC1,normalized growth,[1],1.02
same,normalized growth,[2],0.995
same,normalized growth,[3],0.985
same,normalized growth,[4],1.02
same,normalized growth,[5],1.01
same,normalized growth,[6],1.01
same,normalized growth,[7],0.963
same,normalized growth,[8],0.976
same,normalized growth,[9],1.02
same,normalized growth,[10],0.995
same,normalized growth,[11],0.972
same,normalized growth,[12],0.761 (active)
same,normalized growth,[13],0.977
same,normalized growth,[14],1.1
same,normalized growth,[15],0.736 (active)
same,normalized growth,[16],1.04
same,normalized growth,[17],0.992
same,normalized growth,[18],0.991
same,normalized growth,[19],1.02
same,normalized growth,[20],0.984
same,normalized growth,[21],0.998
same,normalized growth,[22],1.02
same,normalized growth,[23],1.13
same,normalized growth,[24],1.07
same,normalized growth,[25],1.17
Cc1cc(C)cc(NC(=S)N2CCN(c3ncc(C(F)(F)F)cc3Cl)CC2)c1,normalized growth,[1],1
same,normalized growth,[2],1.01
same,normalized growth,"locus YCL061C, strain MRC1, stronger effect = lower value",1
same,normalized growth,[3],1
same,normalized growth,"locus YDL134C, strain PPH21, stronger effect = lower value",0.986
same,normalized growth,[4],0.997
same,normalized growth,[5],1.01
same,normalized growth,[6],1
same,normalized growth,[7],0.976
same,normalized growth,[8],1.02
same,normalized growth,[9],1.01
same,normalized growth,[10],1.01
same,normalized growth,[11],0.996
same,normalized growth,"locus YKL190W, strain CNB1, stronger effect = lower value",0.98
same,normalized growth,[12],1.04
same,normalized growth,[13],1.01
same,normalized growth,[14],0.99
same,normalized growth,[15],1.03
same,normalized growth,[16],1.02
same,normalized growth,[17],0.999
same,normalized growth,[18],1
same,normalized growth,"locus YMR307W, strain GAS1, stronger effect = lower value",0.907
same,normalized growth,[19],1.01
same,normalized growth,[20],1.06
same,normalized growth,[21],0.998
same,normalized growth,[22],1.02
same,normalized growth,[23],1.03
same,normalized growth,[24],0.886
same,normalized growth,[25],1
O=C(NCCNc1ncc(Cl)cc1C(F)(F)F)C(F)(F)Sc1ccccc1,normalized growth,[26],0.982
same,normalized growth,[27],0.978
same,normalized growth,[28],0.975
same,normalized growth,[29],0.984
same,normalized growth,[30],0.979
same,normalized growth,[31],0.977
same,normalized growth,[32],0.992
same,normalized growth,[3],0.982
same,normalized growth,[33],0.981
same,normalized growth,[34],0.977
same,normalized growth,[35],0.987
same,normalized growth,[36],0.982
same,normalized growth,[37],0.991
same,normalized growth,[38],0.982
same,normalized growth,[39],0.996
same,normalized growth,[40],1.01
same,normalized growth,[41],1
same,normalized growth,[42],0.979
same,normalized growth,[43],0.984
same,normalized growth,[44],0.985
same,normalized growth,[45],0.996
same,normalized growth,[46],0.982
same,normalized growth,[47],0.991
same,normalized growth,[48],1.14
same,normalized growth,[49],0.994
same,normalized growth,[8],1.2 [resistant] (active)
same,normalized growth,[50],1.17
same,normalized growth,[51],1.19
same,normalized growth,[52],0.975
same,normalized growth,[53],0.986
same,normalized growth,[54],1.16
same,normalized growth,[55],0.934
same,normalized growth,[56],0.985
same,normalized growth,[57],0.989
same,normalized growth,[58],1.01
same,normalized growth,[59],1.19
same,normalized growth,[60],0.973
same,normalized growth,[61],0.991
same,normalized growth,[62],0.984
same,normalized growth,[63],0.973
same,normalized growth,[64],1.08
same,normalized growth,[65],0.979
same,normalized growth,[66],0.998
same,normalized growth,[67],0.986
same,normalized growth,[68],0.969
same,normalized growth,[69],0.984
same,normalized growth,[70],0.975
same,normalized growth,[71],0.983
same,normalized growth,[72],0.978
same,normalized growth,[73],0.984
same,normalized growth,[74],1.13
same,normalized growth,[75],0.989
same,normalized growth,[76],0.976
same,normalized growth,[77],0.972
same,normalized growth,[78],0.981
same,normalized growth,[79],1
same,normalized growth,[80],0.992
same,normalized growth,[81],1.02
same,normalized growth,[82],1.12
same,normalized growth,[83],0.985
same,normalized growth,[84],0.99
same,normalized growth,[85],1.01
same,normalized growth,[86],0.995
same,normalized growth,[87],0.983
same,normalized growth,[88],1.25 [resistant] (active)
same,normalized growth,[89],0.984
same,normalized growth,[90],0.982
same,normalized growth,[91],0.979
same,normalized growth,[92],0.993
same,normalized growth,[93],0.978
O=C(NCCNc1ncc(C(F)(F)F)cc1Cl)C(F)(F)Sc1ccccc1,normalized growth,[26],0.985
same,normalized growth,[27],0.983
same,normalized growth,[28],0.971
same,normalized growth,[29],0.973
same,normalized growth,[30],0.984
same,normalized growth,[31],0.977
same,normalized growth,[32],0.97
same,normalized growth,[3],0.976
same,normalized growth,[33],0.957
same,normalized growth,[34],0.988
same,normalized growth,[35],0.898
same,normalized growth,[36],0.986
same,normalized growth,[37],0.978
same,normalized growth,[38],0.982
same,normalized growth,[39],0.919
same,normalized growth,[40],0.828
same,normalized growth,[41],0.924
same,normalized growth,[42],0.982
same,normalized growth,[43],0.988
same,normalized growth,[44],0.972
same,normalized growth,[45],0.885
same,normalized growth,[46],0.989
same,normalized growth,[47],0.916
same,normalized growth,[48],0.978
same,normalized growth,[49],0.909
same,normalized growth,[8],0.99
same,normalized growth,[50],0.994
same,normalized growth,[51],1
same,normalized growth,[52],0.912
same,normalized growth,[53],0.974
same,normalized growth,[54],0.98
same,normalized growth,[55],0.914
same,normalized growth,[56],0.887
same,normalized growth,[57],0.974
same,normalized growth,[58],0.899
same,normalized growth,[59],0.989
same,normalized growth,[60],0.939
same,normalized growth,[61],0.91
same,normalized growth,[62],0.908
same,normalized growth,[63],0.984
same,normalized growth,[64],0.991
same,normalized growth,"locus YLR113W, strain HOG1, stronger effect = lower value",0.883
same,normalized growth,[65],0.916
same,normalized growth,[66],0.922
same,normalized growth,[67],0.876
same,normalized growth,[68],0.978
same,normalized growth,[69],0.907
same,normalized growth,[70],0.983
same,normalized growth,[71],0.978
same,normalized growth,[72],0.894
same,normalized growth,[73],0.985
same,normalized growth,[74],0.961
same,normalized growth,[75],0.983
same,normalized growth,[76],0.979
same,normalized growth,[77],0.905
same,normalized growth,[78],0.98
same,normalized growth,[79],0.893
same,normalized growth,[80],0.868
same,normalized growth,[81],0.966
same,normalized growth,[82],0.939
same,normalized growth,[83],0.987
same,normalized growth,[84],0.912
same,normalized growth,[85],0.907
same,normalized growth,[86],0.936
same,normalized growth,[87],0.975
same,normalized growth,[88],1
same,normalized growth,[89],0.98
same,normalized growth,[90],0.984
same,normalized growth,[91],0.968
same,normalized growth,[92],0.982
same,normalized growth,[93],0.982
